Screening data: PubChem BioAssay, National Center for Advancing Translational Sciences (NCATS)
Compounds with a hit are over-represented: about 21% of the library has one in this group of screens.
D3 antag: antagonists of human D3 dopamine receptor | max response, negative = inhibition, % | 2.5% of 360,000 active | P35462 | D3R cells, DiscoveRx beta-arrestin luminescence, antagonist mode; hits give low values; in the data active = max response below about -50%; inconclusive = no clear call, values can overlap the other calls
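Cells expressing the human receptor were seeded at 1500 cells/well, incubated overnight at 37 degrees C in 5% CO2, then exposed to library compounds with dopamine controls for 90 minutes at 37 degrees C before luminescent detection.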
TDP1 cell noCPT: qHTS for Inhibitors of human tyrosyl-DNA phosphodiesterase 1 (TDP1): qHTS in cells in absence of CPT | DT40 Tdp1-/- hTDP1 cells, no CPT, ATP luminescence, 48 h | Potency, µM (top dose mostly 46.2 µM), actives largely listed as inhibitors | 15% of 420,000 active | AID 686978, 2013; note: nearly all actives have a fitted effect of over 55% in size
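DT40 Tdp1-/-;hTDP1 cells, no CPT (DMSO vehicle only), 400 cells/well; compounds pin-transferred; ≥48 hr, 37 °C; CellTiter-Glo 30 min RT dark, luminescence read.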
IL1B secr inh: blocks inflammasome-driven IL-1 beta release; 4.7% of 360,000 active; activity change, % at 57.5 µM; THP-1 LPS/ATP IL-1B secretion, AlphaLISA, 16 h; hits give low values; in the data active = activity change below about -50%; inconclusive = mostly about -30% to -49%
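THP-1 cells pretreated 1 hr with compounds (up to 57.5 uM final), then stimulated with LPS (250 ng/mL final) plus ATP (1.25 mM final); secreted IL-1B measured by AlphaLISA after 16 hr, decreased signal indicating inhibition.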
D3 ag: activates the human D3 dopamine receptor | P35462 | D3R DiscoveRx beta-arrestin cells, luminescence, 90 min | max activation, % | 0.58% of 410,000 active | AID 652048; in the data active = max activation above about 30%
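Agonist mode: compounds and dopamine controls were applied to plated cells for 90 min at 37 degrees C after an overnight attachment at 1500 cells/well. Luminescent read-out followed 30 - 60 minutes at room temperature with DiscoveRx detection reagent.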
ClpP mod: qHTS Assay for Activators of ClpP; purified B. subtilis ClpP, FRET peptide cleavage, 20 min; Potency, µM (doses to about 57.5 µM); AID 651965, 2013; 1.9% of 340,000 active; ATP-dependent Clp protease proteolytic subunit (Bacillus subtilis (strain 168)), P80244; active = well fitted falling curve with a large enough effect; inconclusive = small, poorly fitted or top-dose-only effect; inactive = no such curve, though single readings can be large or run the other way; note: the source files actives as falling curves though it sought activators and does not explain the sign; nearly all actives have a fitted effect of over 65% in size
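FRET quenching reversal measured ClpP activation: 10 microg/mL B. subtilis ClpP at pH 8 with the FRET-FV decapeptide, read at 430 nm after 320 nm excitation. The 20-min minus 0-min signal was scaled between DMSO/no-enzyme wells and ADEP (5.8 microM final).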
DT40 TDP1 CPT: growth inhibition of DT40 Tdp1-/-;hTDP1 cells with camptothecin (screen for TDP1 inhibitors); chicken DT40 Tdp1-/-;hTDP1 cells + 20 nM CPT, ATP luminescence, 48 h; Potency, µM (titrated, usually from 46.2 µM), hits mostly inhibitors; 12% of 420,000 active; note: nearly all actives have a fitted effect of over 55% in size
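Cell growth measured by CellTiter-Glo luminescence after a minimum 48 h, 37 C compound exposure with 20 nM CPT in Tdp1-knockout DT40 cells stably expressing hTDP1, seeded 400/well; qHTS titration format.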
Numbers stand for hits; 0 = inactive; ? = inconclusive; - = not tested or not shown; ! = repeats disagree; [ ] = dose if it differs, or a comment. Unless noted, calls come from the whole dose curve; as a rule, active = well fitted inhibition curve with a large enough effect; inconclusive = small, poorly fitted or top-dose-only effect; inactive = flat fitted curve, though single readings scatter.

SMILES	D3 antag	TDP1 cell noCPT	IL1B secr inh	D3 ag	ClpP mod	DT40 TDP1 CPT
CCCc1cc(=O)oc2cc(C)c3c(C(C)(C)C)coc3c12	-	?	-	0	?	?
Cc1ccc2[nH]c3c(=O)n(CC(=O)N4CC(C)CC(C)C4)ncc3c2c1 (stereo not drawn)	0	0	0	0	0	0
COc1cccc(CNC(=O)Cn2nc(-c3ccc(C)cc3)ccc2=O)c1	-	0	-	0	0	0
Cc1cccc(Nc2nc(N)c([N+](=O)[O-])c(N3CC(C)OC(C)C3)n2)c1 (stereo not drawn)	0	?	?	0	0	?
COCCNC(=O)CN(Cc1ccc2c(c1)OCO2)C(=O)CCC(=O)Nc1nccs1	0	18µM	0	0	0	18µM
CNc1cc(C)c(C#N)c2nc3ccccc3n12	0	0	0	0	0	0
Cc1cc(C(=O)N/N=C/c2ccc(OCc3ccccc3)cc2)c(C)o1	0	16.4µM	0	0	-	?
O=C(CSc1ccc(Br)cc1)N1CCN(C(=O)c2ccco2)CC1	0	0	0	0	-	0
Cc1ccc(-c2nc3cc(Cl)ccc3o2)cc1	0	0	0	0	35µM	0
COc1cccc(/C=C(\C#N)c2nc3ccc(C)cc3[nH]2)c1	-	18µM	-	0	0	18µM
O=C(Cn1ncc(Cl)c(Cl)c1=O)NC1CCCCC1	0	15µM	-100	0	0	10µM
CC1CN(CCC(=O)NC(c2cccnc2)C(F)(F)F)Cc2cc(Cl)ccc2O1 (stereo not drawn)	-	?	-	-	-	0[9.04 µM]
CN1C(=O)C(C)(C)c2cc(S(=O)(=O)N3CCN(c4cccc(Cl)c4)CC3)ccc21	0	?	0	0	0	?
CC(C)c1nc2cc(C(=O)N3CCNC(=O)C3c3ccc(F)cc3)ccc2o1 (stereo not drawn)	0	0	0	0	0	?
Cn1cnc([N+](=O)[O-])c1Sc1ccncn1	0	13µM	0	0	0	0
NC(Cc1ccc(F)cc1)c1csc(Nc2ccc(C(=O)NCCCO)cn2)n1 (stereo not drawn)	0	?	0	0	?	?
N#C/C(=C/C1=C(N2CCOCC2)C(=C/c2ccc(Cl)cc2Cl)/CC1)C(=O)Nc1ccccc1F	0	10µM	0	0	-	?
CC(C)C[C@@H](CN1CCC[C@H]1CN1C(=O)C(=O)NC[C@@H]1Cc1ccccc1)N1C[C@H](Cc2ccc(O)cc2)N(CC2CCCCCC2)C(=O)C1=O	0	23µM	-76	0	0	23µM
CC(=O)c1ccc(N2CCN(S(=O)(=O)c3ccc4c(c3)CC(C)N4C(=O)C3CC3)CC2)cc1 (stereo not drawn)	0	5.8µM	0	0	0	4.6µM
COc1ccc(CNC(=O)c2cc3c(C)nc4ccccc4c3o2)c(OC)c1	0	13µM	0	0	0	16µM
CC(C)=CCC[C@@](C)(O)[C@H]1CC=C(C)CC1	-	0	-	0	-	0
CNC(=S)SCCOc1ccccc1C	0	?	0	0	0	0
CCOC(=O)C1(CCOc2ccccc2)CCN(Cc2ccc(F)c(OC)c2)CC1	0	6.5µM	-88	0	-	?
COc1ccc(CN2CCN(C(=O)c3cccs3)CC2)cc1	-58	0	-87	0	0	0
COc1ccc(N(C(=O)c2ccco2)C(C(=O)NC2CCCC2)c2ccc(OC)c(OC)c2)cc1 (stereo not drawn)	0	0	0	0	-	0
SMILES	D3 antag	TDP1 cell noCPT	IL1B secr inh	D3 ag	ClpP mod	DT40 TDP1 CPT
Cc1nc(-c2cccc(NS(=O)(=O)c3cccc4ccccc34)c2)cs1	0	0	0	0	0	0
Cc1[nH]nc2nc(SCC(=O)NCC3CCCO3)n(-c3ccc(Br)cc3)c(=N)c12 (stereo not drawn)	-50	?	0	0	0	15µM
CCN(CC)CCCNC(=O)Cn1nc([N+](=O)[O-])c(Cl)c1C	0	0	0	0	0	0
N#Cc1ccc(NC(=O)c2cc(S(=O)(=O)N3CCOCC3)ccc2N2CCCC2)cc1	0	0	0	0	0	0
Cc1ccccc1NC(=O)c1cccc(S(=O)(=O)N2CCCCC2)c1	0	0	0	0	-	0
CCC1C/C(=C\c2cc(OC)c(OC)cc2OC)C(=O)/C(=C/c2cc(OC)c(OC)cc2OC)C1 (stereo not drawn)	0	13µM	-70.3	0	0	?
C(=C\c1cnc2ccccc2n1)/c1ccc2c(c1)OCO2	-	?	-	-	0	?
CN1CCN(C(=S)Nc2cc([N+](=O)[O-])ccc2Cl)CC1	?	0	0	0	0	0
CCCCCC1(C(=O)OCC)CC(CSC(=N)N)OC1=O (stereo not drawn)	0	16µM	0	0	0	21µM
CC(O)(c1ccc(F)c(F)c1)c1nc(-c2cccc(F)c2)cs1 (stereo not drawn)	0	?	0	0	0	?
Cc1cc(C(=O)CSc2nc(N)cc(N)n2)c(C)n1CC1CCCO1 (stereo not drawn)	0	?	0	0	-	?
O=C(NCCC1CCCCN1S(=O)(=O)c1ccc(Cl)cc1)C(=O)NCc1cccnc1 (stereo not drawn)	0	?	0	0	-	?
Cc1cccc(NC(=O)CCS(=O)(=O)c2cc3c(cc2Cl)NC(=O)CO3)c1	0	?	0	0	0	18.4µM
Cc1cccc(C)c1NC(=O)C(c1ccccc1)n1c(-c2ccccc2)nc2ccccc21 (stereo not drawn)	?	?	0	0	0	?
Cc1cccc(NC(=O)CNC(=O)Cn2ncc(Cl)c(Cl)c2=O)c1C	0	9.2µM	-100	0	0	12µM
Cc1cc(OC(C)C)c2c(-c3ccccc3)cc(=O)oc2c1	0	?	0	0	0	23µM
CCCc1[nH]nc2c1C(C1CCCCC1)C(C#N)=C(N)O2 (stereo not drawn)	0	?	-94.6	0	0	?
Cc1ccc(-c2nn3c(=O)cc(CN4CCN(C(=O)Nc5cc(Cl)ccc5C)CC4)nc3s2)cc1	-	0	-	0	0	?
CCN(CC)CCC(=O)N1c2ccccc2Sc2ccc(Cl)cc21	?	?	-71	0	0	15µM
Cc1nnc(C)c2c(C)n(-c3ccccc3)c(C)c12	0	23µM	0	0	0	23µM
O=C(O)C1=C[C@H](c2ccc(F)cc2)C[C@H](OCc2ccc(CO)cc2)O1	0	0	0	0	0	0
